Results on eleven compounds are retold here after PubChem BioAssay (NCATS).

“And” between values parts separate entries of the source, which are not always exact repeats. Identical values can stand only once. Inconclusive results are not listed. The source made the active and inactive calls. Unless noted, the call rests on the fitted dose curve; in most records, active means well fitted curve in the direction sought with a large enough effect; inconclusive means small, poorly fitted or top-dose-only effect, or another doubt; inactive means no such curve, though single readings can be large; an effect the other way counts as inactive or inconclusive.

The nature of assay [1]: Validation of Assay for Modulators of Lamin A Splicing (AID 1459; active means well fitted curve in the direction sought with a large enough effect in the signal ratio; the % refers to the signal ratio;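 further: cells exposed to compound for two days before reading; 0% is about no effect; ratio rise marks activators and ratio drop marks inhibitors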). The method in brief: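 Splicing correction read as GFP (500-530 nm) over DsRed2 (575-640 nm) object intensity after 48 h compound exposure of reporter HeLa S3 clones (600 cells/well, 2% FBS medium); ancitabine and cycloheximide titrations, 0.5% DMSO as vehicle.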
The nature of assay [2]: qHTS Assay for Lipid Storage Modulators (AID 1519; calls by dose curve; on activity change, negative = inhibition: on the % scale 0 is the no-effect control and ±100 the full control effect). To be noted: Drosophila S3 cells, BODIPY lipid droplet/cell ratio, laser cytometry, cells loaded with oleic acid. Put shortly: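 Cells seeded at 5,000 per well were treated with compounds over a concentration series and loaded with oleic acid (400 uM, as added). Lipid droplet fluorescence (488 nm excitation, 500-530 nm channel) was read by laser-scanning cytometry and normalized to 20 uM Triacsin C.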
Background: In qHTS, concentration-response curves come from the screen itself.

Assay [3] addresses DNA repair nuclease/redox regulator APEX1 (Homo sapiens) (UniProt P27695). Kind of assay: qHTS Validation Assay for Inhibitors of the Human Apurinic/apyrimidinic Endonuclease 1 (APE1) (AID 1705; further: potency means the concentration at half of the fitted maximal effect;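 on activity change, negative = inhibition: TAMRA fluorescence gain over two minutes as APE1 cuts a quenched THF abasic duplex; on the % scale 0 is the no-effect control and ±100 the full control effect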). The method in brief: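 Activity read as rising fluorescence (598 nm emission, 525 nm excitation) from incision of a TAMRA/BHQ-2 duplex carrying a THF abasic site (50 nM). Compound and enzyme sat 15 min at RT before substrate start; signal change between first and third 60-s reads.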

Assay [4] in a line: Counterscreen for APE1 Inhibitors: Fluorescent Dye Displacement Validation Assay (AID 1707).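 Further: plate controls were ThO with dsDNA and no compound for no effect and ThO without dsDNA for full effect.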 The method in brief:
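Assay buffer: Tris-HCl pH7.5 with 50mM NaCl, 2 mM MgCl2, 0.01% Tween-20. Dye 250 nM, duplex 50 nM final. Readout: decrease in ThO endpoint fluorescence, 480 nm excitation, 540 nm emission.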
A general note: A counterscreen serves to expose hits that act by an unwanted route or on another target.

In assay [5] the target is Endonuclease 4 (Escherichia coli (strain K12)) (UniProt P0A6C1). Kind of assay: Counterscreen for APE1 Inhibitors: qHTS Validation Assay for Inhibitors of Endonuclease IV (AID 1708). Further: on the % scale 0 is the no-effect control and ±100 the full control effect. Put shortly:
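qHTS concentration-response format; LOPAC1280 tested under APE1-screen conditions. 2 nM enzyme, 15 min compound preincubation at RT, then 50 nM TAMRA/BHQ-2 abasic substrate; kinetic fluorescence read, three reads at 60 s intervals.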

For assay [6], the target named is Alpha-galactosidase A (Homo sapiens) (UniProt P06280). Kind of assay: Counterscreen for Glucocerebrosidase Inhibitors: qHTS Assay for Human alpha-Galactosidase at pH 4.5 (AID 992). Further: 0% is about no effect. The method in brief: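 Concentration-response curves (0.7 nM to 77 uM final) were modeled with the Hill equation to give AC50. Reactions: 2 nM enzyme, 80 uM fluorogenic alpha-galactoside, pH 4.5 citric acid buffer, 20 min, room temperature.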

Assay [7] addresses alpha-glucosidase (Oryza sativa, rice) (UniProt Q653V4). Kind of assay: Counterscreen for Glucocerebrosidase Inhibitors: qHTS Assay for Rice alpha-Glucosidase at pH 5.0 (AID 997).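 Further: 0% = full activity with enzyme and -100% = basal without enzyme.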 The method in brief:
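Rice alpha-glucosidase (4 nM final) with 400 uM 4-methylumbelliferyl-alpha-D-glucopyranoside in citrate buffer pH 5.0, 20 min at room temperature, stopped at pH 10; fluorescence 365/440 nm, compounds 0.7 nM–77 uM, AC50 from Hill fits.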

Assay [8] in a line: Cell Viability - LYMP2-010 (AID 981). Further: potency means the concentration at half of the fitted maximal effect; nearly all actives have a fitted effect of over 55% in size. The method in brief: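 Human lymphoblastoid LYMP2-010 cells (2500/well) treated 24 h at 37 C in complete medium; viability read as intracellular ATP by CellTiter-Glo luminescence. AC50 from Hill fits of concentration-response data; tetraoctylammonium bromide positive control.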
Assay [9] can be described thus: Cell Viability - LYMP2-012 (AID 982).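 Further: cellular ATP by luciferase luminescence where a drop means cytotoxicity; potency means the concentration at half of the fitted maximal effect; cells exposed to compound for one day before reading; nearly all actives have a fitted effect of over 55% in size.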
Assay [10] in a line: Cell Viability - LYMP2-018 (AID 985).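 Further: potency means the concentration at half of the fitted maximal effect; compound exposure lasted 24 hr at 37 °C; nearly all actives have a fitted effect of over 50% in size.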 Put shortly:
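Human lymphoblastoid LYMP2-018 cells, 2500/well, settled 5 hr at 37 C then exposed to compound 24 hr at 37 C; intracellular ATP measured by CellTiter-Glo luminescence. AC50 from Hill-equation concentration-response fits.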

The nature of assay [11]: Cell Viability - LYMP2-020 (AID 986). Further: potency means the concentration at half of the fitted maximal effect; nearly all actives have a fitted effect of over 55% in size. Put shortly: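 Human lymphoblastoid LYMP2-020 cells (2500/well) preincubated 5 h at 37 C, then treated 24 h at 37 C. Viability measured as intracellular ATP by CellTiter-Glo luminescence after 30 min at room temperature; AC50 from Hill fits.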
Assay [12] in a line: Cell Viability - LYMP2-022 (AID 987). Further: potency means the concentration at half of the fitted maximal effect; nearly all actives have a fitted effect of over 55% in size. Put shortly:
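LYMP2-022 lymphoblastoid cells (2500/well, complete medium) were treated with compounds for 24 hours at 37 C; intracellular ATP was then read by CellTiter-Glo luminescence after 30 min at room temperature. AC50 values were derived from Hill-equation fits.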

The nature of assay [13]: Cell Viability - LYMP2-024 (AID 988). Further: potency means the concentration at half of the fitted maximal effect; nearly all actives have a fitted effect of over 60% in size. The method in brief:
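Human lymphoblastoid LYMP2-024 cells (2500/well) rested 5 hr, then treated with compound for 24 hr at 37 C in complete medium. Viability was measured as intracellular ATP by CellTiter-Glo luminescence. AC50 values came from Hill-equation fits.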

Assay [14] in a line: Cell Viability - LYMP1-002 - Assay at 24 hr (AID 993). Further: potency means the concentration at half of the fitted maximal effect. Put shortly:
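Human lymphoblastoid LYMP1-002 cells (2500/well) treated 24 h at 37 °C; viability as intracellular ATP by CellTiter-Glo luminescence. Tetraoctylammonium bromide as positive control; AC50 from Hill-equation fits of qHTS concentration-response.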

A short description of assay [15]: Cell Viability - LYMP2-006 (AID 978). Further: potency means the concentration at half of the fitted maximal effect; nearly all actives have a fitted effect of over 60% in size. The method in brief:
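Potency values are Hill-fit AC50s for decreases in intracellular ATP (CellTiter-Glo luminescence). LYMP2-006 lymphoblastoid cells, 2500 per well, were exposed to compound in complete culture medium for 24 hr at 37 C.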

Assay [16] is described as follows: Cell Viability - LYMP2-007 (AID 979).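 Further: potency means the concentration at half of the fitted maximal effect; cells exposed to compound for 24 h before reading; nearly all actives have a fitted effect of over 60% in size.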 The method in brief: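 Human lymphoblastoid LYMP2-007 cells (2500/well) preincubated 5 h at 37 C, then treated 24 h at 37 C in complete medium. Viability by CellTiter-Glo ATP luminescence after 30 min at room temperature; AC50 from Hill fits.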
The nature of assay [17]: Cell Viability - LYMP2-008 (AID 980). Further: potency means the concentration at half of the fitted maximal effect; nearly all actives have a fitted effect of over 60% in size. The method in brief:
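LYMP2-008 lymphoblastoid cells (2500/well) plated 5 h, then treated 24 h at 37 C in complete medium. Viability read as intracellular ATP by CellTiter-Glo luminescence after 30 min at room temperature; AC50 from Hill fits.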

A short description of assay [18]: Cell Viability - LYMP2-016 (AID 984). The method in brief:
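Cytotoxicity was scored by luminescent ATP content (CellTiter-Glo) after 24 h compound exposure at 37 C of a human lymphoblastoid line at 2500 cells/well. Concentration-response data were fitted to the Hill equation for AC50.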

The mark [19] stands for this setting: measured here: cell count channel max response.
The mark [20] stands for this setting: measured here: lipid channel max response.

Chain of DNA repair nuclease/redox regulator APEX1 (Homo sapiens) (P27695 whole entry, looked up): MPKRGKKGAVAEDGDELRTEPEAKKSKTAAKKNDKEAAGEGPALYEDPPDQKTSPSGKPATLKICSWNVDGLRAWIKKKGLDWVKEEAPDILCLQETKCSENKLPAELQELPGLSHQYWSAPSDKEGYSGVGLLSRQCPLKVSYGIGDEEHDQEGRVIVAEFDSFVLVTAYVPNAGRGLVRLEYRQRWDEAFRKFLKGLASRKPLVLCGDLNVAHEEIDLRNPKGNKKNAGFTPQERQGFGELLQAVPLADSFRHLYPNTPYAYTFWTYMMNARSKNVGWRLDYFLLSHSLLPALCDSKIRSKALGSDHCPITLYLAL
Chain of Alpha-galactosidase A (Homo sapiens) (P06280 whole entry, looked up): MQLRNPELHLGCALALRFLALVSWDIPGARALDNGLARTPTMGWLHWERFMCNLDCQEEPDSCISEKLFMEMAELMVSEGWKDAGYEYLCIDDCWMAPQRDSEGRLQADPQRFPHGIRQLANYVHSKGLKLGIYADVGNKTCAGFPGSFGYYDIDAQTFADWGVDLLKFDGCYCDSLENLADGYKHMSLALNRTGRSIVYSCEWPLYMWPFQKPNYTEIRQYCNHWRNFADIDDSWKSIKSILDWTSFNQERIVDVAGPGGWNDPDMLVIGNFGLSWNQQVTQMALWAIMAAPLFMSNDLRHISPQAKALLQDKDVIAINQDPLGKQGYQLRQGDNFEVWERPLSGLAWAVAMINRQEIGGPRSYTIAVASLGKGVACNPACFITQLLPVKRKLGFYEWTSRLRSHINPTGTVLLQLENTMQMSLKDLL

`CN1C2CCC1CC(OC(=O)c1c[nH]c3ccccc13)C2` (stereo not given): the call in assay [1], in [4] and in assay [5] was inactive. Also, in [2] (at 57.5 µM (top of the series)), the activity change, negative = inhibition was 1.19% (inactive). The results for the max response in assay [2] (setting [19]) and in assay [2] (setting [20]) were 10.2% and 11.1%, respectively. For the same compound, the Potency in assay [3] was 39.8 µM (active).

For the compound `COc1c(C)c2c(c(O)c1C/C=C(\C)CCC(=O)O)C(=O)OC2`, the activity change, negative = inhibition in assay [2] (at 25.7 µM (top of the series)) was -1.1% (inactive). The max response in assay [2] (setting [19]) stood at 6.28%; in assay [2] (setting [20]), 5.14%.

Consider `C/C=C(/C(=C/C)c1ccc(O)cc1)c1ccc(O)cc1`, for which the activity change, negative = inhibition in assay [2] (at 57.5 µM (top of the series)) is 15.3% (inactive). Also, the results for the max response in assay [2] (setting [19]) and in [2] (setting [20]) were 6.35% and 27.9%, respectively.

On to `O=C(COc1ccc(Cl)cc1)N1CCN(Cc2ccc3c(c2)OCO3)CC1`, for which the activity change, negative = inhibition in assay [2] (at 25.7 µM (top of the series)) was 1.24% (inactive). Moreover, the max response in [2] (setting [19]) was -6.27%; in [2] (setting [20]) it was -4.72%.

On to `Nc1cc(Cl)c(NC2=NCCN2)c(Cl)c1`, for which the result in [6], in assay [7], in [1] and in assay [4] was inactive. The Potency entry in [3] was “inactive”.

For the compound `O=C(CCCN1CCC(O)(c2ccc(Br)cc2)CC1)c1ccc(F)cc1`, in [2] (at 25.7 µM (top of the series)), the activity change, negative = inhibition is -4.42% (inactive). The results for the max response in assay [2] (setting [19]) and in assay [2] (setting [20]) were -5.85% and -9.42%, respectively.

As for `CC(CCc1ccccc1)NCC(O)c1ccc(O)c(C(N)=O)c1` (stereo not given), the compound was called inactive in assay [1], in assay [4] and in [5]. In addition, the activity change, negative = inhibition in [2] (at 57.5 µM (top of the series)) is 1.59% (inactive) and 2.63% (inactive). Besides, the max response was 0.538% and 18.3% in assay [2] (setting [19]); 3.22% and 11.8% in assay [2] (setting [20]). Besides, the Potency entry in assay [3] was “inactive”.

Turning to `CNCCC=C1c2ccccc2CCc2ccccc21`, the compound was called inactive in [6], in assay [7], in assay [4] and in [5]. The Potency result in [3] was “inactive”.

As to `COc1cccc2c1C(=O)c1c(O)c3c(c(O)c1C2=O)C[C@@](O)(C(C)=O)C[C@@H]3O[C@H]1C[C@H](N)[C@H](O)[C@H](C)O1`, the Potency is 0.199 µM (active) in assay [8]; 0.158 µM (active) in assay [9]; 0.158 µM (active) in assay [10]; 0.501 µM (active) in assay [11]; 0.1 µM (active) in assay [12]; 0.126 µM (active) in assay [13]. Further, the Potency in assay [14] is 0.794 µM (active).

As for `CC(=O)O[C@]1(C(C)=O)CC[C@H]2[C@@H]3C[C@H](C)C4=CC(=O)CC[C@]4(C)[C@H]3CC[C@@]21C`, the Potency is 39.8 µM (active) in [15]; 39.8 µM (active) in assay [16]; 39.8 µM (active) in assay [17]; 31.6 µM (active) in assay [8]; 31.6 µM (active) in assay [9]; 39.8 µM (active) in [18]. For the same compound, the Potency in assay [10] and in assay [12] was 39.8 µM (active) throughout. For the same compound, the Potency entry in assay [14] was “inactive”.

Consider `Oc1c(Cl)cc(Cl)cc1Sc1cc(Cl)cc(Cl)c1O`, for which the Potency is 31.6 µM (active) in [17], 50.1 µM (active) in assay [8], 39.8 µM (active) in assay [18] and 31.6 µM (active) in assay [11]. Also, in assay [14], the Potency result is “inactive”. For the same compound, in assay [2] (at 57.5 µM (top of the series)), the activity change, negative = inhibition is 0.0363% (inactive). Further, the figures for the max response in assay [2] (setting [19]) and in assay [2] (setting [20]) were 9.87% and 13.2%, respectively.
